Most compounds without a hit are left out; they make up all but 5.1% or so of the library.
ANO1 activ – TMEM16A chloride channel activators or potentiators, primary screen, cell-based, HTS | Anoctamin-1 (Mus musculus), Q8BHY3 | HEK293 TMEM16A/YFP-H148Q/I152L, iodide quench fluorescence; stronger effect = lower value | B-score at 10 µM | hit rate 0.3% among 340,000;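 active = fluorescence-ratio B-score plate-corrected deviation score at least 3 library SD below zero, with starting fluorescence score within 5 deviations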;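 note: channel opened by trigger with iodide after compound preincubation; score built on the fluorescence ratio of max minus min over baseline; more negative score means more quench and so TMEM16A activation or potentiation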
Target sequence (Q8BHY3 whole entry, looked up): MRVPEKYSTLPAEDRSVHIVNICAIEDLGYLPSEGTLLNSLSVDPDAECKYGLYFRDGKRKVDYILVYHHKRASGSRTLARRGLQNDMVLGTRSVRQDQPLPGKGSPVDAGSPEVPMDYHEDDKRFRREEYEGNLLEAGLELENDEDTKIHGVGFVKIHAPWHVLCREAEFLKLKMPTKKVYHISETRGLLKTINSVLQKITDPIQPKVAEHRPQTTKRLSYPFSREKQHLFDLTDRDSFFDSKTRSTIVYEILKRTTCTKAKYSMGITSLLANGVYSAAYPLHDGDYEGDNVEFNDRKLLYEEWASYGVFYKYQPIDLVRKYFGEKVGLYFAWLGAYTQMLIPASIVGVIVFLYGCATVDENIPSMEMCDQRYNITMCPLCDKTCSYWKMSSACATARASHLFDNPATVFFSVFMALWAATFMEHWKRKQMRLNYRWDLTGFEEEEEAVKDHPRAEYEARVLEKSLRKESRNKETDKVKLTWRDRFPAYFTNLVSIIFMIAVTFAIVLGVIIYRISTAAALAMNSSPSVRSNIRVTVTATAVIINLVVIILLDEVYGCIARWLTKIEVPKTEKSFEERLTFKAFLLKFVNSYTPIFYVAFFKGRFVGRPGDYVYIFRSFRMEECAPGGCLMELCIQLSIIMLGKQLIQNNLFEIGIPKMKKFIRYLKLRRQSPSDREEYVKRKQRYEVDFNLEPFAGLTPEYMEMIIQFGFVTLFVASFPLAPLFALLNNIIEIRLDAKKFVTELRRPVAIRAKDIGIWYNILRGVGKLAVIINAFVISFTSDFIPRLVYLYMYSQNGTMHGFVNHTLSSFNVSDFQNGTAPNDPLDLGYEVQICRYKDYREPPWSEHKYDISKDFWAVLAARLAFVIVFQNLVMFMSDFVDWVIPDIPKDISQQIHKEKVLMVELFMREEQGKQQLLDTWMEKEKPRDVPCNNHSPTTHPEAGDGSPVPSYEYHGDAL
TMEM16A inh – TMEM16A chloride channel inhibitors, primary screen, cell-based, HTS; hit rate 1.2% among 310,000; HEK293 TMEM16A/YFP iodide influx fluorescence, ionomycin; AID 588511, 2011; normalized B-score (activity score, 25-100; higher = stronger inhibition) at 10 µM; Anoctamin-1 (Mus musculus), Q8BHY3;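 active = ratio plate-corrected score three or more library SD toward inhibition, starting fluorescence score within five deviations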;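 note: score derived from kinetic fluorescence span divided by baseline fluorescence per well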
MPTP inh – mitochondrial permeability transition pore inhibitors, primary screen, biochemical, isolated mouse mitochondria, absorbance | Ca2+ swelling absorbance, 30 min | inhibition, % at 10 µM | hit rate 1.4% among 360,000 | AID 602449, 2012;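 active = inhibition of 50% or more, scaled per plate between neutral and stimulator controls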
CRFR2-BP ag – agonists of CRF-BP/CRF-R2 complex, primary screen, cell-based, HEK293, calcium dye fluorescence, uHTS; calcium dye fluorescence (FLIPR); percent of saturating CRF peptide response; activation, % at 13.2 µM; hit rate 0.46% among 350,000; AID 588473, 2011;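 active = activation of at least 50%, plus an integration ratio under a set limit after plate pattern correction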
GRIN3A LBD mod – binders of NR3A ligand-binding domain, primary screen, biophysical, differential scanning fluorimetry, uHTS; hit rate 2.5% among 340,000; Glutamate receptor ionotropic, NMDA 3A (GRIN3A) ligand-binding domain; Tm shift relative to glycine control, % at 25 µM; NR3A LBD differential scanning fluorimetry, Tm shift; 0% = protein alone, 100% = glycine-bound protein; AID 1259313, 2017;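 active = melting temperature shift of at least 10% of the positive control shift, at one fixed dose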
CRFBP-R2 block – antagonists of CRF-BP/CRF-R2 complex, primary screen, cell-based, HEK293, calcium dye fluorescence, uHTS; CRF-induced calcium fluorescence; inhibition, % at 11.8 µM; hit rate 0.59% among 350,000; AID 588475, 2011;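 active = inhibition of the ligand-induced calcium signal above about 50% at the single tested concentration, limit read from the data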
Large screens that a line does not name were inactive.

Cc1ccc(OCCC(=O)Nc2ccc(S(=O)(=O)N3CCCC3)cc2)cc1	none (no result: TMEM16A inh)
Cc1cccc(N2CC(C(=O)O)CC2=O)c1C (configuration not stated)	none
CC(C)c1ccc(NS(=O)(=O)c2ccc(-n3cccn3)cc2)cc1	none
NS(=O)(=O)c1ccc(CCNC(=O)COC(=O)C2CCC2)cc1	ANO1 activ -4.6
COc1cccc(NC(=O)CN(C)C(=O)c2cn(-c3ccccc3)nc2-c2cccnc2)c1	none (no result: TMEM16A inh)
Cc1ccc(NC(=O)c2ccc(OCC3CCCO3)cc2)cc1 (configuration not stated)	none
CC(=O)Nc1ccc(S(=O)(=O)N2CCN(c3ccc(C(C)=O)cc3)CC2)cc1	none (no result: ANO1 activ, TMEM16A inh, CRFR2-BP ag, GRIN3A LBD mod, CRFBP-R2 block)
Cc1c(NC(=S)NC(=O)c2ccc(-c3ccc(Cl)cc3)o2)cccc1C(=O)O	none
CN(C(=O)c1cccc(NC(=O)Cc2ccc(NC(=O)C3CCCN(C(=O)CCc4ccccc4)C3)cc2)c1)C1CC1 (configuration not stated)	none (no result: ANO1 activ, TMEM16A inh)
CSCCC(NC(=O)c1ccccc1)C(=O)N(C)CC(=O)Nc1ccc(N2CCOCC2)cc1 (configuration not stated)	GRIN3A LBD mod 12.6
Cc1cc(N2CCCCC2)nc(N)n1	CRFR2-BP ag 235
O=C(c1ccco1)N1CCN(S(=O)(=O)c2ccc3[nH]c(=O)oc3c2)CC1	none
COc1cccc(C2C(C(=O)c3ccc(C)o3)=C(O)C(=O)N2CCN2CCOCC2)c1OC (configuration not stated)	CRFBP-R2 block 124
Cc1ccc(S(=O)(=O)Nc2ccc(NC(=O)Nc3ccc(F)cc3F)cc2)cc1	GRIN3A LBD mod 28.9
CCOC(=O)c1ccc(NCn2c(=O)oc3ccccc32)cc1	CRFR2-BP ag 61.9
Cc1cc(NC(=O)COC(=O)C(Cc2ccccc2)NC(=O)c2ccco2)no1 (configuration not stated)	CRFR2-BP ag 152.6
COc1ccc(C(=O)CCC(=O)N2CCN(c3ccccc3)CC2)cc1	none
CSc1ncccc1C(=O)NC1CCCc2c1cnn2-c1ccc(C)c(C)c1 (configuration not stated)	none
COC(=O)c1ccc2c(c1)NC(=O)C(N1CCOCC1)S2 (configuration not stated)	none
COc1ccc(OC)c(-c2cn(S(=O)(=O)c3ccccc3)nc2N)c1	GRIN3A LBD mod 17
COc1ccc(NC(=O)CN(C)C(=O)c2cn(-c3ccccc3)nc2-c2ccc(Cl)cc2)cc1	GRIN3A LBD mod 27.4
COc1ccc(NC(=O)CC2(CC(=O)N3CCOCC3)CCCC2)cc1Cl	none (no result: TMEM16A inh)
CCOc1cccc(C(=O)NC(=S)Nc2ccc(N3CCN(CC)CC3)cc2)c1	none
Oc1ccc(/C=N/NC(=S)Nc2cccnc2)c(O)c1O	none (no result: TMEM16A inh)
O=C(C[C@H]1C/C=C\CC[C@H](Cc2ccc(F)cc2)C(=O)OC[C@H]2CCCN2C1=O)NCCO	none (no result: TMEM16A inh)
CCOc1cc(CNCCc2ccc(S(N)(=O)=O)cc2)cc(Cl)c1OCc1ccccc1	TMEM16A inh 25
N#Cc1c(SCC(=O)Nc2nc3ccccc3s2)sc2c(O)cc(=O)[nH]c12	none (no result: TMEM16A inh)
COc1ccc(Cl)cc1-c1nc(-c2ccc(NC(=O)c3cccs3)cc2)no1	GRIN3A LBD mod 35.2
CCc1nc2ccc(C(=O)NCC3CCCCC3)cn2c1N(C)C(=O)c1cccc(OC)c1	none (no result: ANO1 activ, TMEM16A inh, CRFR2-BP ag, GRIN3A LBD mod, CRFBP-R2 block)
CC(=O)Nc1ccc(S(=O)(=O)NC2=C(N3CCN(c4ccc(F)cc4)CC3)C(=O)c3ccccc3C2=O)cc1	GRIN3A LBD mod 15.6
COc1ccc(/C=C\C(=O)O[C@@H]2C(O)C(O[C@@H]3OC(C)[C@H](O[C@@H]4OCC(O[C@H]5O[C@H](CO)[C@@H](O)C(O)C5O)C(O)C4O)C(O)C3O)[C@H](OC(=O)[C@]34CCC(C)(C)C[C@@H]3C3=CCC5[C@@]6(C)CC(O)C(O[C@@H]7OC(CO)C(O)[C@H](O)[C@H]7O)[C@@](C)(C(=O)O)C6CC[C@@]5(C)[C@]3(CO)CC4)O[C@H]2C)cc1 (some centres not stated)	ANO1 activ -32, CRFR2-BP ag 132 (no result: TMEM16A inh)
O=S(=O)(c1ccccc1C(F)(F)F)N1CCN(c2ncnc3sccc23)CC1	none (no result: TMEM16A inh)
O=C(NC(C(=O)N/N=C/c1ccccc1)c1n[nH]c(=O)c2ccccc12)c1ccccc1 (configuration not stated)	CRFR2-BP ag 98
Cn1nnc2cc(C(=O)NC3CC3)ccc21	ANO1 activ -29
COc1ccc(CCNC(=O)C(=O)NCCC2CCCCN2S(=O)(=O)c2ccccc2)cc1 (configuration not stated)	GRIN3A LBD mod 11
COc1ccc(C2(c3ccc(OC)cc3)NC(=O)N(CC(=O)NCC(C)c3ccccc3)C2=O)cc1 (configuration not stated)	GRIN3A LBD mod 25 (no result: TMEM16A inh)
CCOc1ccccc1C(=O)NCC(=O)OCC(=O)N1CCCC1	none (no result: TMEM16A inh)
CCC(C)n1c(SCc2ccccc2)nc2ccsc2c1=O (configuration not stated)	GRIN3A LBD mod 11.5
CCCCNS(=O)(=O)c1ccc2nc(SCC(N)=O)[nH]c2c1	none
COc1ccccc1CN(C)C(=O)C(c1ccccc1)c1ccccc1	CRFBP-R2 block 57
COc1ccc(C(=O)NCCc2c[nH]c3ccccc23)cc1	GRIN3A LBD mod 10.0
O=C(O)c1ccc(C[n+]2c(-c3ccccc3)csc2Nc2ccccc2)cc1	GRIN3A LBD mod 18
O=C(Nc1ccncc1)c1cncc(Br)c1	GRIN3A LBD mod 11
COc1ccc(S(=O)(=O)N(C)C[C@H]2Oc3ccc(NC(=O)Nc4ccc(C(F)(F)F)cc4)cc3C(=O)N([C@H](C)CO)C[C@@H]2C)cc1	GRIN3A LBD mod 22.4 (no result: TMEM16A inh)
CCc1ccc(CCC(=O)Nc2ccc(OC)cc2)o1	GRIN3A LBD mod 32.5
CCOC(=O)c1c(-c2ccc(OC)cc2)csc1NC(=O)CNCc1ccco1	CRFBP-R2 block 78
CC(=O)Nc1ccc(S(=O)(=O)Nc2nc3ccc([N+](=O)[O-])cc3s2)cc1	GRIN3A LBD mod 16
CCOC(=O)c1cc(CN2CCOCC2)oc1-c1ccccc1	GRIN3A LBD mod 10
CN(CC(=O)NCCCN1CCOCC1)S(=O)(=O)c1cc(Cl)ccc1Cl	none
c1ccc(C2CC(c3cccs3)Nc3nnnn32)cc1 (configuration not stated)	none
O=C1CC2(CCN(C(=O)c3ccc(F)c(F)c3)CC2)Oc2ccccc21	none
Oc1ccc(-c2nccc(-c3ccc(Cl)cc3)n2)cc1	GRIN3A LBD mod 57
CSc1ncccc1C(=O)N1CCN(S(=O)(=O)c2ccc(C)cc2)CC1	none
O=C(Nc1nnc(-c2ccc(F)cc2)s1)Nc1ccccc1F	none
O=C(Nc1ccc(S(=O)(=O)N2CCCC2)cc1)Nc1ccc(F)cc1F	GRIN3A LBD mod 36.9
CC(C)C(NS(=O)(=O)c1ccc2c(c1)C(C)(C)C(=O)N2C)C(=O)NCc1ccccc1Cl (configuration not stated)	none
O=C(O)c1ccc(Cl)c(S(=O)(=O)N(Cc2ccccc2)c2ccc(Cl)cc2)c1	none
O=C(c1ccc(S(=O)(=O)Nc2cccc(C(F)(F)F)c2)cc1)N1CCC1	GRIN3A LBD mod 16
C[C@H](CO)N1C[C@H](C)[C@@H](CN(C)Cc2ccc(C(=O)O)cc2)Oc2ccc(NS(=O)(=O)c3cn(C)cn3)cc2C1=O	none (no result: TMEM16A inh)
Cc1cc(C(=O)N2CCC(C)(C(=O)NS(=O)(=O)C3CC3)C2)n(C(C)(C)C)n1 (configuration not stated)	none (no result: ANO1 activ, TMEM16A inh, CRFR2-BP ag, GRIN3A LBD mod, CRFBP-R2 block)
O=C(C1CCCN(Cc2ccc([N+](=O)[O-])cc2)C1)N1CCCCC1 (configuration not stated)	none
Nc1ccc2c(c1)C(=NO)c1ccccc1-2	CRFBP-R2 block 96 (no result: TMEM16A inh)
O=C(NCC1CCCO1)c1onc(CSc2cccc3ccccc23)c1C(=O)O (configuration not stated)	CRFBP-R2 block 50
